aSyn UTR act: Activators working through SNCA 5'UTR binding (MLPCN) | AID 1814 | 7.1% of 300,000 active | activity score, % (tested at 7.5 µM), hits read low | alpha-synuclein 5'UTR reporter, activators screen; in the data active = activity score below about -60%
A number is an active result; . = inactive. Only a sample is shown.

SMILES | aSyn UTR act
COc1ccccc1NC(CC(=O)c1ccccc1)C(=O)OCC(=O)c1ccc(F)cc1 (stereo not drawn) | -235
Cc1cc2oc(C(=O)Nc3cccnc3)c(C)c2cc1C | -114.4
Cc1ccc(/C=N/N2CCN(c3ccccn3)CC2)cc1 | -105
CC(=O)N(C)c1ccc(N=NC2C(=O)N(C(N)=S)N=C2C)cc1 (stereo not drawn) | -92.9
CCOC(=O)C1CCN(Cc2c(O)ccc3ccccc23)CC1 | -108
COc1cccc(NC(=O)C(=O)N2CCOCC2)c1 | -172.8
S=C(NCCc1ccccc1)Nc1ccccn1 | -141
CC(=O)c1ccc(NC(=O)c2ccc(C)c(Br)c2)cc1 | -125
CC1CCC(NC(=O)c2cc3c(s2)CCCC3)CC1 (stereo not drawn) | -116.1
O=C(CSc1n[nH]c(-c2ccccc2)n1)Nc1ccc(N2CCOCC2)cc1 | -68.1
O=C(Cc1ccccn1)c1ccc(Cl)cc1 | -164
CC(=O)Nc1ccc(S(=O)(=O)N2c3ccccc3C(C)=CC2(C)C)cc1 | .
Cc1ccc(OC/C(=N\O)C(C)(C)C)c([N+](=O)[O-])c1 | -77
COc1ccccc1C(=O)C1CCCN(C(=O)Nc2ccccc2F)C1 (stereo not drawn) | -64
CCCCOC(=O)c1ccc(-c2ccc(/C=N/NC(=S)NCC)o2)cc1 | -89
COc1ccc(-c2cc(-c3cc(OC)ccc3O)[nH]n2)cc1 | -199
CN(C)/C=C/C(=O)c1cnc(-c2cccc(Cl)c2)s1 | -145.9
CC1(C)CCC(=O)N2CC[C@H]3C[C@H](OC(=O)Nc4ccc(Br)cc4)C[C@@H]1[C@H]32 | -68
CCc1cc2c(=O)c(-c3nc4ccccc4[nH]3)coc2cc1OC(=O)N1CCOCC1 | -75.3
O=C(/C=C/c1ccc(OCCCF)cc1)N1CCOCC1 | -70
CN(C)c1ccc(CNc2nc3ccccc3s2)cc1 | .
C/C(=N/Nc1nc(C)cc(-c2ccccc2)n1)c1ccco1 | -75.8
CCN(CC)CCCC(C)NC(=O)c1c(NC(=O)c2ccccc2)sc2c1CCCC2 (stereo not drawn) | -79
OC1(c2ccc(Cl)cc2)CCN(Cc2cn[nH]c2-c2ccc(F)cc2)CC1 | .
COc1ccc(/C=C(\C#N)c2nc3ccccc3[nH]2)cc1O | -144
SMILES | aSyn UTR act
O=C(c1cc2ccccc2oc1=O)N(c1ccccc1)C1C=CS(=O)(=O)C1 (stereo not drawn) | -102.4
O=C(NCC1CCCO1)c1cc(-c2ccccc2F)no1 (stereo not drawn) | -204
COc1ccc(C(C(=O)NC2CCCCC2)N(C(=O)CCl)c2cccc(Cl)c2)cc1 (stereo not drawn) | -74
O=C(NC(=S)NCCC1=CCCCC1)c1ccc(Br)o1 | -115
O=C1/C(=C/c2ccccc2)CCC1C1CCCC1 (stereo not drawn) | -73
O=C1COc2ccc(OCc3ccc(F)cc3)cc21 | -99.8
c1ccn2cc(-c3ccc4c(c3)OCCO4)nc2c1 | .
CCOC(=O)c1ccc(-c2nnc(-c3ccc(Cl)cc3Cl)o2)cc1 | -207
COc1ccc(C(=O)CSc2nnn(-c3cccc(NC(C)=O)c3)n2)cc1 | -119.4
Cc1cc(NC(=O)COc2ccc(C)c(C)c2)no1 | -62
COc1ccc(C(=O)Nc2sc(C)c(-c3ccccc3)c2C#N)cc1OC | -92
CC1CC(C)CN(C(=O)/C=C/c2ccc([N+](=O)[O-])s2)C1 (stereo not drawn) | -97
Cc1cccc(S(=O)(=O)N/N=c2\sc3ccccc3n2C)c1 | -175
CCOc1ccc(C(=O)Nc2ccccc2C(=O)O)cc1 | -89
CC/C(=N\NC(=O)c1csc(C)c1C)c1cccs1 | -181.8
C/C(=N\Nc1nc(-c2ccccc2)cs1)c1cccs1 | -280
Cc1cccc(C(=O)Nc2sc(-c3ccccc3)cc2C(=O)O)c1 | -180.4
O=C(O)c1ccc(/C=N\Nc2ccccn2)cc1 | -79
CCC1CCCCN1CCCNC(=O)CC1Oc2ccccc2NC1=O (stereo not drawn) | -75.0
COc1ccc2nc3sc(C(=O)NCCCN4CCc5ccccc5C4)cc3cc2c1 | -84
O=C(C1=NNCC1c1ccccc1)C1OC1c1ccccc1 (stereo not drawn) | -83
Cc1ccc2nc(NC(=O)c3ccc(NS(=O)(=O)c4cccs4)cc3)sc2c1 | -129.8
CCc1cc(CNC(=O)c2cc(COc3ccc(C)nc3)on2)on1 | -73
OCCN(Cc1ccccc1)CC(O)COc1ccc(-c2ccccc2)cc1 (stereo not drawn) | -96
O=C(Nc1ccc(N2CCOCC2)cc1)NC1CCCCC1 | -78.1
SMILES | aSyn UTR act
COc1cccc(/C=N/NC(=O)c2cccs2)c1 | -136.5
O=C(NC1CCCC1)C1CC(c2ccc(F)cc2)=NO1 (stereo not drawn) | -108
Cn1c(-c2ccc(F)cc2)cnc1SCC(=O)Nc1ccccc1N1CCOCC1 | -193.4
Cc1ccc(-c2nnc(SCC(C)C)n2C)cc1 | -146.0
Cc1ccc(NC(=S)NC(=O)C2CCC2)cc1C | -95
COc1cc(CNCCc2ccc(S(N)(=O)=O)cc2)ccc1OCc1ccc(Cl)cc1 | -64
O=C(Nc1cccc([N+](=O)[O-])c1)c1ccc2ccccc2c1O | -128
Cc1ccc(NC(=O)c2ccc(F)cc2)nc1 | -107.5
CCOc1ccccc1NC(=O)Nc1ccc2c(c1)OCO2 | -85
Cc1ccc(-c2cc(C(=O)N3CCCc4ccccc43)no2)cc1 | -150
COC(=O)c1cc(NC(=O)c2c(Cl)nc3sccn23)cc(C(=O)OC)c1 | .
CC(C)CCNC(=O)/C=C/c1ccc(Br)cc1 | -64
Cc1ccccc1-c1nc(-c2cccnc2)no1 | -227
O=c1c(Cl)nc2cc(Cl)ccc2n1CCNc1ncc(C(F)(F)F)cc1Cl | .
O=c1nc2sc3ccccc3n2c(=O)n1-c1cccc(Cl)c1 | -168.6
CCCC(=O)N1CCN(c2nc3ccc(Cl)cc3s2)CC1 | -139
COc1cccc(C(=O)NNC(=O)c2ccccc2)c1 | -112.7
CCS(=O)(=O)c1ccc2oc(Nc3cccc(OC)c3)nc2c1 | -145
Cc1ccc(NC(=O)COc2ccccc2C=O)cc1Cl | -121
NC(=S)N=Nc1ccc(NN=C(N)N)cc1 | .
O=C(Nc1ccccc1)NN(C(=O)CCl)c1ccccc1 | -125.3
Cc1cccc(-n2ncc3c(NCCCN4CCCC4=O)ncnc32)c1 | -143
O=C(CNC(=O)c1cccs1)c1ccc(Br)cc1 | -176.0
Cc1ccc2nc(-c3ccc(NC(=O)CCN4C(=O)c5ccccc5C4=O)cc3)sc2c1 | -171
Cc1cccc(C(=O)N2CCc3cc(-c4csc(NC(=O)CN5CCCC5)n4)ccc32)c1 | -74.1
SMILES | aSyn UTR act
O=C(Nc1ccc(F)cc1)c1sc(Cl)nc1-c1ccccc1 | -72.9
Cc1ccc2nc(SCC(=O)N3CCCC3)[nH]c2c1 | -128.9
Cc1ccc(/C=N/NC(=O)c2ccoc2C)o1 | -137.4
O=c1c(Br)c(N2CCOCC2)cnn1-c1ccccc1 | -144
Nc1c(C(=O)Nc2ccc3c(c2)OCCO3)nnn1Cc1ccccc1Cl | -205
Oc1ccc(Br)cc1C=Nc1ccc2c3c(cccc13)CC2 | -68.5
Cc1ccc2cc(CCNC(=O)c3ccco3)c(=O)[nH]c2c1 | -143
Cn1cc(Cl)c(C(=O)Nc2cccc(Cl)c2Cl)n1 | -155
Cc1ccc2oc(=O)c(/C=C(\O)c3cccs3)nc2c1 | -148.0
CCOc1nc(C)ccc1-c1noc(-c2ccco2)n1 | -79.0
CCn1c(C)nc2cc(C(=O)N/N=C/c3ccccc3)ccc21 | -83
COC(=O)/C=C/c1ccccc1S(=O)(=O)N(Cc1ccccc1)Cc1ccco1 | .
N/C(=N\OC(=O)COc1ccc2ccccc2c1Br)c1ccncc1 | -92.4
COc1ccc(Cc2nc3ccc(C(=O)NCCSC)cc3o2)cc1 | -97.5
Cc1cc(NC(=O)c2ccco2)ncc1NC(=O)Cc1ccccc1 | -118.5
C=CCNc1nc(Nc2ccccc2F)nc(OCC)n1 | -122.2
CC1CCCN(C(=O)Nc2ccc(Br)cc2Cl)C1 (stereo not drawn) | -91.1
Cc1ccc(NC(=O)c2ccc(C(=O)c3ccccc3)cc2)nc1 | -109
S=C(NCCc1ccccn1)NC1CC2CCC1C2 (stereo not drawn) | -62.4

Screening data (PubChem)
